Measured values published in PubChem BioAssay AID493169 (National Center for Advancing Translational Sciences (NCATS), 2011).
Results filed as inconclusive are left out. Activity calls are given as the source filed them. Calls follow the shape of the dose curve; as a rule, active = well fitted inhibition curve with a large enough effect; inconclusive = small, poorly fitted or top-dose-only effect; inactive = flat fitted curve, though single readings scatter.
% is scaled to controls: 0 for no effect and ±100 for the full control effect; potency is read from the fitted curve at half-maximal effect.

Experiment: CHOP2 Reporter Counterscreen Assay for Inhibitors of Ubiquitin-specific Protease USP2a;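 also: activated enterokinase alone at 50 pM in a cell-free format rather than USP2a or CHOP2; nearly all actives have a fitted effect of over 55% in size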
Settings: purified enterokinase, fluorogenic substrate, 485/531 nm; series mostly up to 38.3 µM; activity change, negative = inhibition: at the top concentration
In short: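 Fluorescence (485/531 nm) read 10 min after adding 25nM reporter substrate to 50 pM activated EK preincubated 30 min RT with compound; Tris pH 8.0/CaCl2/CHAPS buffer. Data normalized to buffer-alone inhibition; concentration-response curves fitted.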
For `c1ccc(Nc2c3c(nc4ncnn24)CCC3)cc1`, the “activity change, negative = inhibition” value was 2.61% (inactive). For `CCCC(=O)Nc1ccc(N2CCN(C(=O)c3cc4ccccc4o3)CC2)cc1`, the “activity change, negative = inhibition” value was 5.53% (inactive). For `COc1ccc(NC(=O)CSc2nc(O)cc(=O)n2-c2ccc(OC)cc2)cc1`, the “activity change, negative = inhibition” value was -6.78% (inactive). With `Cc1ccc(C(=O)COC(=O)CNC(=O)CN2C(=O)c3ccccc3C2=O)cc1` the “activity change, negative = inhibition” value was 4.51% (inactive). With `O=C(CN1CCOCC1)Nc1ccc(C2CCCCC2)cc1` the “activity change, negative = inhibition” value was -0.907% (inactive). With `CC1CCCCC1NC(=O)CSCC(=O)O` (stereo not given) the “activity change, negative = inhibition” value was 4.32% (inactive). For `COc1ccccc1C(=O)n1nc(-c2cccnc2)nc1NCc1ccccc1`, the Potency was 1 µM (active). In the case of `CN(C)C=Nc1ncc2c3ccccc3n(CCN(C)C)c2c1C#N`, the “activity change, negative = inhibition” value is reported as -3.87% (inactive). For `COCc1c(C(=O)OCC(=O)c2c(N)n(CC(C)C)c(=O)n(C)c2=O)oc2ccccc12`, the “activity change, negative = inhibition” value was -2.9% (inactive). For `CCn1c(COc2ccccc2)nnc1SCC(=O)CC(=O)Nc1ccccc1OC`, the “activity change, negative = inhibition” value was -12.8% (inactive). In the case of `CCCCCCCCCCOC(=O)Cn1c(COc2ccccc2C)[n+](C)c2ccccc21`, the Potency is reported as 5.62 µM (active). With `CC1CCCCN1CCNC(=O)c1cnn2ccccc12` (stereo not given) the “activity change, negative = inhibition” value was 1.66% (inactive). In the case of `CCCSCCCNC(=O)CC1Oc2ccccc2NC1=O` (stereo not given), the “activity change, negative = inhibition” value is reported as -2.32% (inactive). In the case of `O=C(CCS(=O)(=O)c1ccc(Br)s1)NC1CCCC1`, the “activity change, negative = inhibition” value is reported as 0.117% (inactive). In the case of `Oc1ccccc1/C=N/Nc1ncc(Br)cn1`, the “activity change, negative = inhibition” value is reported as -2.82% (inactive). With `CCOC(=O)C1CCCN(C(=O)c2cc(-c3ccco3)nc3ccccc23)C1` (stereo not given) the Potency was 5.62 µM (active). For `CCOc1ccc(Cn2nnc(C(=O)NCc3ccccc3)c2N)cc1`, the “activity change, negative = inhibition” value was 0.856% (inactive). With `CCOC(=O)c1c(C)[nH]c(C(=O)COC(=O)CSC)c1C` the “activity change, negative = inhibition” value was 1.66% (inactive). For `CCOC(=O)Nc1nnc(CCc2ccccc2)s1`, the “activity change, negative = inhibition” value was -3.27% (inactive). For `COc1ccc(S(=O)(=O)NCCSCc2ccco2)cc1OC`, the Potency was 10 µM (active). For `CCOc1ccc(C=NNc2ccc(S(=O)(=O)Nc3ccccc3C(=O)O)cc2[N+](=O)[O-])cc1`, the Potency was 11.2 µM (active). With `Cc1ccc2nc(NCCCNC(=O)c3cnccn3)c(C#N)cc2c1` the “activity change, negative = inhibition” value was 1.61% (inactive). For `COc1cc(C2C(C#N)=C(N)Oc3c2ccc2ccccc32)ccc1OCC(=O)Nc1cccc(C)c1` (stereo not given), the “activity change, negative = inhibition” value was 2.73% (inactive). For `O=C(OCc1ccccc1)C1CCCN1C(=O)c1cccs1` (stereo not given), the “activity change, negative = inhibition” value was 8.05% (inactive). In the case of `Cc1ccc(C(=O)NCc2ccc3c(c2)OCO3)cc1N1CCCC1=O`, the “activity change, negative = inhibition” value is reported as 2.1% (inactive). With `C=CCn1c(N)c(C(=O)NCc2cccnc2)sc1=S` the “activity change, negative = inhibition” value was 12.9% (inactive). In the case of `Cc1ccc(/C=C2/SC(=S)N(c3ccc(S(=O)(=O)Nc4nccs4)cc3)C2=O)cc1`, the Potency is reported as 12.6 µM (active). In the case of `CC1CCCC(NC(=O)C2N(CCCN3CCCC3)C(=O)C3C(C(=O)Nc4ccc(Cl)cc4)C4C=CC32O4)C1C` (stereo not given), the “activity change, negative = inhibition” value is reported as -2.85% (inactive). With `Cc1c(C(=O)NCc2c(F)cc(F)cc2F)oc2ccc(S(=O)(=O)N3CCOCC3)cc12` the “activity change, negative = inhibition” value was 0.213% (inactive). For `CC(CN1CCCCC1)OC(=O)c1ccc(Cl)cc1` (stereo not given), the “activity change, negative = inhibition” value was 0.866% (inactive). In the case of `O=C(c1ccc(CS(=O)(=O)c2ccc(Br)cc2)o1)N1CCCC1`, the “activity change, negative = inhibition” value is reported as -2.08% (inactive). With `CC(C(=O)Nc1ccc(C(=O)O)c(O)c1)N1C(=O)/C(=C\c2ccco2)SC1=S` (stereo not given) the Potency was 7.94 µM (active). For `COC(=O)CSc1nc2c(c(-c3ccco3)c1C#N)CCCC2`, the “activity change, negative = inhibition” value was 4.87% (inactive). With `CCN1C(=O)CSc2ccc(C(=O)NC3CCCCC3)cc21` the “activity change, negative = inhibition” value was 2.46% (inactive). With `Cc1c(O)c(CN2CCCC2)cc2c3c(c(=O)oc12)CCC3` the “activity change, negative = inhibition” value was 1.28% (inactive). In the case of `CC(=O)O[C@H]1[C@H](O)[C@H](Oc2c(O)c(C)c3c4c2[C@@H](C)CC[C@@H]4[C@@H](C)C[C@H]3C=C(C)C)O[C@@H](C)[C@H]1O`, the “activity change, negative = inhibition” value is reported as 0.217% (inactive). With `CC(C)(C)NC(=O)CSc1nc(O)cc(=O)n1-c1ccccc1F` the “activity change, negative = inhibition” value was 7.8% (inactive). In the case of `CC1=NN(C(=O)c2csc(C)c2C)C(O)(C(F)(F)F)C1` (stereo not given), the “activity change, negative = inhibition” value is reported as 0.112% (inactive). In the case of `CCC(CO)Nc1nc(CN2CCCCC2)nc2scc(-c3ccccc3)c12` (stereo not given), the “activity change, negative = inhibition” value is reported as 0.692% (inactive). For `COc1ccc(-n2c(O)c(/C=N/n3cnnc3)c3ccccc3c2=O)cc1`, the “activity change, negative = inhibition” value was 9.52% (inactive).
